According to the supplement of paper PMC11417369:
± gives the standard deviation of the averaged measurements. The full ranking holds about 25,000 sequences; the median of “ln(normalized median fluorescence intensity)” is about 7.9, and the highest 2% start at about 11. Shown is part of a subset that was picked to be rich in the highest values.

Test system: PfAP2-I AP2 domain 3 (GST-tagged)
Assay: gcPBM binding intensity (ln(normalized median fluorescence intensity)); higher = stronger DNA binding
Outline: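 Plasmodium falciparum DNA-binding domains carrying a GST tag were expressed in E. coli and applied for 1 h, at about 25 μg on average, to an Agilent 4 × 180k array. The array held primer-extended double-stranded 36-bp intergenic genomic probes together with negative controls, and binding took place in 1× PBS with 1% milk, 0.2 mg/ml BSA, 0.5% salmon testes DNA and 0.03% Triton X-100. An Alexa488 anti-GST antibody detected bound protein, and the array was scanned at 488 nm. Binding intensity is taken as the highest Masliner-normalised natural-log median intensity across replicate spots of either probe orientation.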

Sequence	gcPBM binding intensity (ln)
ATATAATAAGGTTAAGCACACATATTACATATATAA [CACACA_site9110]	8.35 ± 0.23
ATTTATTTATTGGCACGTACAAATTTGTGTTTTCCA [XGTACX_site6978]	8.54 ± 0.53
TAAGAAATAAATAGTACACACATAGACACCCACCGA [CACACA_site1516]	8.86 ± 0.15
AATCTAATATAATGCACACATAAAAAAAAAATCAAA [CACACA_site2714]	10.7 ± 0.74
TTATATAAAGAATGTACACACAGAAATGCACAGACA [CACACA_site5288]	9.43 ± 0.29
ATGTAGATATATATATGTACTAATTAGTAGTTTACG [XGTACX_site6275]	8 ± 0.41
TATACATATGTATGCACACATACATACACATAGAAT [CACACA_site3480]	8.8 ± 0.13
AAATATTTGTGTGGTTGTACTATAATGATAAAAATA [XGTACX_site7703]	8.14 ± 0.42
ATCTATATTATTTCTACACACATATCTATAATATGT [CACACA_site7561]	7.85 ± 0.72
AACATTTTAAATTATACACACATTTTGAATATATAT [CACACA_site3470]	7.78 ± 0.53
AACATTTATATAAAAGAACACACATATAAAATATTA [CACACA_site9199]	7.62 ± 0.61
TTATTTTCTTTCTATGCACACGCACGTATTTGCCCA [CACACA_site9104]	9.39 ± 0.16
TATATTTATAAATGAACACACACGCAATTTGAATCG [CACACA_site3370]	7.89 ± 0.49
TTCTTATTTGTACTAGTGCAATAGAAAATAAATAAA [GTGCAC_site9731]	10.9 ± 0.49
TATTAATTTAAATGGGTGCAAAACCTATATAAATAT	10.6 ± 0.55
TATATACCACATTGTTGTACGACACATTTACATTTT [XGTACX_site8370]	8.21 ± 0.57
CACAAAAATAAACACACACACATATATATATATATA [CACACA_site4704]	9.39 ± 0.42
AAAAAATATAATAATTGTACACATGCACACACAAAT [XGTACX_site1563]	8.25 ± 0.48
ATATTATATCTAATCGTGCACAACTGTACATTTGTC	10.5 ± 0.12
TTACAATAAATTATAGTGCAATATTTTATTTAATAT	10.6 ± 0.36

Sequence	gcPBM binding intensity (ln)
AAAGATATAAATTACTGTACTAATGAAATTGGTAAA [XGTACX_site3582]	7.67 ± 0.28
AAATATATGTTATATGTGCACTTTTTTTTTTTTTTT [GTGCAC_site9667]	10.21 ± 0.035
AGTAGTCTGGAGAAAAGTACATAGTATCTGGTAGCT [XGTACX_site2027]	7.98 ± 0.52
TTTTCTTTTTCCAAAAGTACGTAATTTAAACATTTT [XGTACX_site2066]	7.83 ± 0.43
ATTAAAACACAATATTCACACATGTATATTATATAT [CACACA_site5191]	7.72 ± 0.51
ATTATATATATTTATGCACACAAAATATATTATATA [CACACA_site9244]	9.78 ± 0.3
TTTTTTTGTTGTTGTTGTACGATATTTTCCTTATCA [XGTACX_site2375]	7.93 ± 0.54
ACATAATTATTATGCACACATATTTTTATGTATTTA [CACACA_site698]	10.3 ± 0.48
GGGAAAATAAATAAAGTGCAGATATTAAAAGTTGTA	8.85 ± 0.31
TTCATATATTATTATGCATGTTCATAAATTATCTAA [TGCATGCA_site896]	7.88 ± 0.58
TCTTTCCTTATTAAAACACACAAATACATTATTTAA [CACACA_site2147]	7.84 ± 0.46
ATATAAATATAGTGTGCACACACATAATATATATAT [CACACA_site8713]	9.49 ± 0.11
TAAACAAATAAATATTGTACATTTTTTCCTTTTAAT [XGTACX_site5594]	7.38 ± 0.39
ATTATTAAGTTTCACAAGAACATTGTTAACAATTTT [CACACA_negctrl_site1128]	7.5 ± 0.64
TATGTGCACCCATGTACATGCGGACATATGTTATAT [TGCATGCA_site383]	11 ± 0.9
ATATATACATATAAATGTACATAATTATTATGCACA [XGTACX_site1261]	11.3 ± 0.82
AAACAAAAAAGTAAGAAAAGGGATGATTGGATCCAA [CACACA_negctrl_site1230]	7.35 ± 0.78
CATGACATATCCTGTAGTACAACGTATATATAAGAT [XGTACX_site2577]	7.8 ± 0.61
ACATATCGGGTGCATTAACACACATTTATTTGAATA [CACACA_site8736]	11.8 ± 0.52
TTATTAAATTCATAAGTGCATTTATGATTAATTTTT [GTGCAC_site9749]	9.86

Sequence	gcPBM binding intensity (ln)
ATACATTCAAAATATACACACATATATCTATAATAT [CACACA_site6576]	7.69 ± 0.65
AATATATTTTTTTTTTGTACATATTGTAAAATAATA [XGTACX_site6805]	7.83 ± 0.22
TATACAACTTTATGAAGTACAAAAAGTTCTATATAT [XGTACX_site3866]	7.52 ± 0.44
ATTAATGATTTTTGTTGTACATTATTAATTTACATT [XGTACX_site544]	7.83 ± 0.46
AATAACAAAATATTAACACACATAACATATTATAAA [CACACA_site2803]	7.55 ± 0.47
ATTATATTTATGTTGGTGCATTATACATGAAATTTA	11.5 ± 0.43
TTTTCCATAAGAATTACACACAGAAAGGATAAGTAT [CACACA_site105]	8.04 ± 0.73
ATATGAAACATGAAGGTGCATAATGTGTATATTTAT	11.3 ± 0.69
AAAGCACCCAGGCACACACACAAAGGAAAAGAAAAA [CACACA_site232]	7.95 ± 0.49
AATATAATATAATGCACACATAAAAAAAAAATCAAA [CACACA_site122]	11.2 ± 1
AAGGCATGACTATCTGCACACATAAAAATAAGAAAT [CACACA_site8180]	8.62 ± 0.39
ATGAAATATGCACAGTGTACTTTTATGAGGAACATA [XGTACX_site426]	9.045 ± 0.064
AGTGCATACATGAATTGTACTTTAAAATAAATTCTA [XGTACX_site8156]	9.7 ± 0.52
GAAAGAAAATATTAAGTGCATATTTTAATGATACAA [GTGCAC_site9712]	9.02 ± 0.2
AAAAAAAAAAAAAAAGTGCATTAATAAATTTTAATA	11.5 ± 0.61
TATAAGTAGATAAGGGTGCACAATATAAATATATAG	11.55 ± 0.021
GTATAAAAGTAACTAGTGCATTACATATGAATAAAA	11.4 ± 0.6
TATGTGAATAAATAAGCACACATAAACACATATATA [CACACA_site9359]	8.06 ± 0.42
AAAAAAAAAAAAAAAACACACAAACAAATGAATAAA [CACACA_site5769]	8.76 ± 0.66
